Several values for one entry are separate records, joined by “and”; a condition that tells them apart may be missing. Identical values can stand only once. Inconclusive results are not listed. A call without a number means that no potency is given here. Activity calls are given as the source filed them. Calls follow the shape of the dose curve; as a rule, active = well fitted cell-killing curve with a large enough effect in the repeat runs; inconclusive = weak or mixed curves, or effect the other way; inactive = no such curve, though single readings can be large or run the other way.
Potency is read from the fitted curve at half-maximal effect.

The nature of this experiment: qHTS assay to identify small molecule antagonists of the retinoid-related orphan receptor gamma (ROR-gamma) signaling pathway - cell viability counter screen (AID 1159520). Also: nearly all actives have a fitted effect of over 50% in size. To be noted: Tet-on RORgamma CHO cells viability, ATP luminescence, 16 h; series mostly up to 92.4 µM. The gist of the method:
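Tet-on ROR gamma CHO cells (1,000/well) were plated 4 hr, given compounds in DMSO for 2 hr at 37 C, then induced with 1 uM final doxycycline for 16 hr. Viability was read as ATP by CellTiter-Glo luminescence after 30 min.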
On the technique in general: qHTS replaces the single test concentration by a dilution series.
In the case of `COc1cccc2c1C(=O)c1c(O)c3c(c(O)c1C2=O)C[C@@](O)(C(=O)CO)CC3OC1CC(N2CCOC(OC)C2)C(O)C(C)O1` (stereo partly drawn), the Potency was 133 nM (active). Next, `Cn1cc(C2=C(c3cn(C4CCN(Cc5ccccn5)CC4)c4ccccc34)C(=O)NC2=O)c2ccccc21`: “inactive”; `Clc1ccc(CO/N=C(\Cn2ccnc2)c2ccc(Cl)cc2Cl)c(Cl)c1`: 26600 nM (active). Next, `COP(=O)(CCC(=O)NCO)OC`: “inactive”; `CCCCCCCCCCCCCCCC[n+]1ccccc1`: 54.5 µM (active) [middle of 4 runs]; `CCCCCCCCCCCCCCCC[N+](C)(C)C`: 29.5 µM (active) and 61.1 µM (active) and 29.8 µM (active). Regarding `ClC(Cl)=C(c1ccc(Cl)cc1)c1ccc(Cl)cc1`, the Potency result is “inactive”. Consider `ClC1=C(Cl)[C@]2(Cl)[C@@H]3[C@@H](Cl)[C@@H](Cl)C[C@@H]3[C@@]1(Cl)C2(Cl)Cl`, for which the Potency entry was “inactive”.
